# Compounds with a hit are over-represented: about 5.4% of the library has one in this group of screens.
# Sm TGR inh: S. mansoni TGR enzyme inhibition; Q962Y6; purified TGR, DTNB reduction, TNB absorbance 405 nm; Potency, µM (titrated, usually from 114 µM), without a hit: at the highest dose activity change, negative = inhibition, hits mostly inhibitors; 360,000 compounds, 3% hits; active = well fitted inhibition curve with a large enough effect; inconclusive = small, poorly fitted or top-dose-only effect; inactive = no such curve, though single readings can be large or run the other way; also: nearly all actives have a fitted effect of over 60% in size
#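 TGR 20 nM + NADPH 100 uM (dispensed conc.), cpd preinc 15 min RT; start with NADPH (500 uM addition) then DTNB (15 mM addition). Kinetic TNB absorbance, 405 nm filter. Four-parameter Hill fit across titration.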
# FMDV inh: foot and mouth disease virus antiviral activity. FMDV antiviral cell-based qHTS. Potency, µM (top dose mostly 57.9 µM), inactives show top-dose activity change, negative = inhibition, most hits filed as inhibitors. 410,000 compounds, 1.2% hits; calls by dose curve; tested in HEK293T cells; also: read-out not given here; nearly all actives have a fitted effect of over 45% in size
# LASV entry inh: Lassa virus entry inhibition; Lassa virus pseudotype entry inhibition, cell reporter; Potency, µM (titrated, usually from 37.9 µM), for inactives: at the top dose activity change, negative = inhibition, hits mostly inhibitors; 300,000 compounds, 1.2% hits; calls by dose curve; tested in HEK293 cells; also: nearly all actives have a fitted effect of over 50% in size
# Vaccinia mCherry: vaccinia inhibition (mCherry reporter); Vaccinia virus mCherry reporter infection, fluorescence; Potency, µM (top dose mostly 36.5 µM), inactives show at the highest dose activity change, negative = inhibition, hits mostly inhibitors; 310,000 compounds, 0.63% hits; AID 720579; calls by dose curve; tested in A549 cells; also: nearly all actives have a fitted effect of over 35% in size
# MARV entry inh: blocks Marburg virus binding to or entry into cells; 300,000 compounds, 1.8% hits; Potency, µM (highest dose often 37.8 µM), for the others: top-dose activity change, negative = inhibition, most hits filed as inhibitors; Marburg virus pseudotyped entry inhibition, cell reporter; calls by dose curve; tested in HEK293 cells
# Vaccinia Venus: inhibitors of vaccinia virus (Venus reporter) | Vaccinia virus Venus reporter expression, fluorescence | Potency, µM (top dose mostly 36.5 µM), inactives show top-dose activity change, negative = inhibition, most hits filed as inhibitors | 330,000 compounds, 0.46% hits | AID 720580; calls by dose curve; tested in A549 cells; also: nearly all actives have a fitted effect of over 30% in size
# * = called active by the depositor; i = inactive; ? = inconclusive; . = no result shown; [ ] = another dose, or the depositor's remark. % is scaled to controls: 0 for no effect and ±100 for the full control effect; potency is read from the fitted curve at half-maximal effect.
SMILES,Sm TGR inh,FMDV inh,LASV entry inh,Vaccinia mCherry,MARV entry inh,Vaccinia Venus
O=C(Nc1ccc2oc(=O)ccc2c1)c1ccc(-c2cccc([N+](=O)[O-])c2)o1,50µM*,32µM*,?,i[7.34 µM],?,-13%[7.34 µM]
COc1cc(/C=N/NC(=O)c2cc(-c3ccco3)nc3ccccc23)cc(OC)c1O,45µM*,-20%,.,.,.,.
Cc1c(C(=O)N2CCN(c3ccccc3F)CC2)sc2ncn(CC(=O)N3CCOCC3)c(=O)c12,7%,-16%,0%,i,-12%,-11%
O=C(NCc1ccco1)c1ccc([N+](=O)[O-])o1,28µM*,-20%,-13%,-18%,3%[46.1 µM],-16%
CCOC(=O)c1ccc(N2C(=O)c3n[nH]c(C)c3C2c2ccccc2OC)cc1 (stereo not drawn),-3%,0%,-11%[46.1 µM],-6%,-5%[46.1 µM],-1%
COC(=O)/C=c1\s/c(=C(/C#N)C(=O)N2CCOCC2)n(-c2ccccc2)c1=O,.,.,.,.,-9%,.
CC[n+]1c(-c2ccccc2)c2cc(N)ccc2c2ccc(N)cc21,.,40µM*,?,81%,?,258%
CC(C)OC(=O)c1cc2c(=O)[nH]c(C(Cl)(Cl)Cl)nc2o1,28µM*,23%,24%[46.1 µM],-1%,-9%[46.1 µM],-11%
COC(=O)C1=C(C(=O)OC)[C@@H]2N(C)c3ccccc3[C@@]23CCC(=O)N(CCCOC(C)C)C3=N1,.,.,.,.,-10%[14.2 µM],.
CCN(CC)c1ccc(NC(=S)NC(=O)c2cccs2)cc1,8.9µM*,6%,.,-20%,.,-21%
COc1ccc(C)c2sc(N(CCCN(C)C)C(=O)c3ccc4c(c3)OCCO4)nc12,-13%,-17%,10µM*,-21%,?,?
OC[C@@H]1CN(Cc2ccc(-c3ccccc3)cc2)C[C@H](n2cnc3c(Nc4ccccc4)ncnc32)O1,.,32µM*,.,?,.,-28%
CCN1C(=O)NC(CCc2ccccc2)C(C(=O)OC)=C1C (stereo not drawn),.,.,.,.,17%[14.2 µM],.
COc1cc2c3c(c1)/C(=C1/SC(NC(C)=O)=NC1=O)C(=O)N3C(C)(C)C=C2C,40µM*,-24%,22%,?,-2%[46.1 µM],-14%
CN(c1ccc(OCC(=O)Nc2ccccc2C(=O)O)cc1)S(=O)(=O)c1ccc(Cl)cc1,.,-1%,3.2µM*,i,3.5µM*,-7%
COc1ccc(C2C(C(=O)c3ccco3)=C(O)C(=O)N2CCN2CCOCC2)c(OC)c1 (stereo not drawn),-35%,2%,-25%,0%,3%[46.1 µM],-12%
Cn1cnc([N+](=O)[O-])c1S(=O)(=O)c1ccc(Cl)cc1,0.1µM*,14µM*,20µM*,i,?,0%
COc1ccc2ncc3c(-c4ccc(C)c(C)c4)nn(CC(=O)Nc4ccccc4)c3c2c1,33%,9%,-16%[46.1 µM],?,.,-29%
COc1cc(CN(C)c2ncnc3sccc23)ccc1OC(F)F,-4%,?,-11%,-25%,2.8µM*,-18%
C#CCOCCOCCOCCNc1nc(N2CCN(C(=O)Cn3cc(CC(C)O)nn3)CC2)nc(N2CCN(C(=O)[C@H](C)n3cc(CCC(=O)O)nn3)CC2)n1 (stereo partly drawn),.,5%,.,-12%,.,5%
CN(C)c1ccc(CNC(=O)CCCN2C(=O)CCn3nc(-c4cn(C)c5ccccc45)cc32)cc1,-9%,4%,-7%[46.1 µM],-10%,.,-10%
COCCN1C(=NCC(C)C)NC(c2ccccc2)C(C(=O)OC)=C1C (stereo not drawn),.,.,?,.,29%[14.2 µM],.
CN(Cc1ccccc1)C(=O)CSc1nc2ccccc2c(=O)n1Cc1ccco1,2%,.,5.8µM*,?,6.5µM*,-2%
Fc1ccc(-c2cn3cc(Cc4ccccc4)sc3n2)cc1,-5%,13µM*,?,-4%[7.34 µM],?,1%[7.34 µM]
CCCOc1cccc(C(=O)Nc2cccnc2)c1,-11%,.,19%,14µM*,-11%,-13%
O=C(Oc1ccc2c(=O)c(Oc3ccc4ccccc4c3)coc2c1)c1cncc(Br)c1,-3%,-1%,-17%,-4%,7%[46.1 µM],4%

# Screens: PubChem BioAssay, National Center for Advancing Translational Sciences (NCATS)
